Experimental data as given in PubChem BioAssay.
Calls of active or inactive are those of the source.

Legend:
[1] = system: Human papillomavirus type 1a protein E7 (residues 44-93); experiment: HPV1a E7 fragment binders on microarrays, primary screen, biochemical, small-molecule microarray, residues 44-93, 635 nm fluorescence (AID 1108); settings: small-molecule microarray binding, fluorescence 635 nm; higher = more signal;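 further: E7 fragment applied at 1 µg/mL in TBST for 1 h at 4 C; score combines spot fluorescence with its signal to noise ratio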
[2] = modulators of HCV replicon luciferase signal, primary screen, HCV replication inhibitor project, Huh7 cells, luciferase reporter (AID 1109); settings: 48 h, higher = more signal;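 further: huh7 hepatoma cells harbouring a luciferase neomycin HCV replicon reporter; luciferase luminescence as measure of HCV replicon replication; test concentration not given here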
[3] = target: Left-right determination factor 2 (Homo sapiens) (UniProt O00292); experiment: LEFTY2 binders on small-molecule microarrays, primary screen, biochemical, small-molecule microarray, 635 nm fluorescence scan (AID 1110); settings: LEFTY2 binding, higher = more signal
Sequence of Left-right determination factor 2 (Homo sapiens) (O00292 whole entry, looked up): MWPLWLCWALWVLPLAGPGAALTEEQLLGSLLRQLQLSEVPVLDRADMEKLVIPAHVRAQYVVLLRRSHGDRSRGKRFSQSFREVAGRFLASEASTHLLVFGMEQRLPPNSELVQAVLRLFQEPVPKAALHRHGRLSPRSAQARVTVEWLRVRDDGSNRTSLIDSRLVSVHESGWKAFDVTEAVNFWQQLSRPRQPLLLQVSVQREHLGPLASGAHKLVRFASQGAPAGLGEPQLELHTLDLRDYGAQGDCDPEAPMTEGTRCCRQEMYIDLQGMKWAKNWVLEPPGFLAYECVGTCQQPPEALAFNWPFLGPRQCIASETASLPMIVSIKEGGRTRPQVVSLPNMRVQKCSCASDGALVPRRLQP

[4] = target: Calmodulin-1 (Homo sapiens) (UniProt P0DP23); experiment: CALM1 binders on microarrays, EGTA buffer, profiling panel, biochemical, small-molecule microarray, Cy5-labelled CALM1 (AID 1111); settings: Cy5-CALM1 binding fluorescence, higher = more signal;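 further: labelled calmodulin applied in Tris saline Tween buffer holding calcium plus EGTA and DTT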
[5] = target: Calmodulin-1 (Homo sapiens) (UniProt P0DP23); experiment: calcium-bound CALM1 binders on microarrays, profiling panel, artefact control for SMM control-protein annotation, biochemical, small-molecule microarray, Cy5-labelled CALM1, plus calcium (AID 1112); settings: Cy5-CALM1 binding fluorescence, higher = more signal;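 further: score merges spot fluorescence with signal to noise from triplicate slides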
[6] = small-molecule microarray binders of probe aWnt5a, primary screen, biochemical, biotinylated probe, 635/667 nm fluorescence (AID 1113); settings: higher = more signal;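 further: score merges 667 nm fluorescence intensity with signal-to-noise per printed feature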
[7] = small-molecule microarray binders of probe aShh, primary screen, biochemical, biotinylated probe, 635/667 nm fluorescence (AID 1114); settings: higher = more signal;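 further: probe is biotin-labelled aShh protein from a stem cell growth factor screen; measures binding of labelled protein to compounds printed on the slide; score merges feature fluorescence at 667 nm with signal-to-noise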
[8] = small-molecule microarray binders of probe aNog, primary screen, biochemical, biotinylated probe, 635/667 nm fluorescence (AID 1115); settings: higher = more signal;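 further: probe is biotinylated aNog protein used at 0.15 µg/mL for 1 h at 4 C; z-score combines 667 nm fluorescence of each spot with its signal to noise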
[9] = target: Torsin-1A-interacting protein 1 (Homo sapiens) (UniProt Q5JTV8); experiment: LAP1 binders from COS7 cell lysate, primary screen, small-molecule microarray, 635/667 nm fluorescence (AID 1116); settings: COS7-hLAP1 lysate binding, 635 nm fluorescence, higher = more signal
Sequence of Torsin-1A-interacting protein 1 (Homo sapiens) (Q5JTV8 whole entry, looked up): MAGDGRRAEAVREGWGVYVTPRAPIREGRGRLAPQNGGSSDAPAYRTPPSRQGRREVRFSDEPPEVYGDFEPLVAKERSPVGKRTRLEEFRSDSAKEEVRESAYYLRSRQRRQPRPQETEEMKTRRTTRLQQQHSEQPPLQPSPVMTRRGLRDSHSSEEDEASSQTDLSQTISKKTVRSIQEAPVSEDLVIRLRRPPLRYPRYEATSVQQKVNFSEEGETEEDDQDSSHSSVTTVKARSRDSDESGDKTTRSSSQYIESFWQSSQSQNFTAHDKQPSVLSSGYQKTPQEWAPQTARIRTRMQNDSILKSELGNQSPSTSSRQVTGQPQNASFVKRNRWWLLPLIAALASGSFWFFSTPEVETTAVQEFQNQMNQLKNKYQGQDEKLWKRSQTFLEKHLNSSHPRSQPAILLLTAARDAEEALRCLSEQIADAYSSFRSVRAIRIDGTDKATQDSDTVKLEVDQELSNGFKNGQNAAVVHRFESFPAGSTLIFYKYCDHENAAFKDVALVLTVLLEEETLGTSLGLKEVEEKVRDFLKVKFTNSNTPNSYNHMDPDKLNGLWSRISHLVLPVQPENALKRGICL

[10] = target: Alpha-bungarotoxin (Bungarus multicinctus) (UniProt P60615); experiment: alpha-bungarotoxin binders on microarray, profiling panel, artefact control for SMM control protein annotation, biochemical, small-molecule microarray, Alexa647 label, 635/667 nm fluorescence (AID 1117); settings: alpha-BTX-A647 binding fluorescence, higher = more signal
Sequence of Alpha-bungarotoxin (Bungarus multicinctus) (P60615 whole entry, looked up): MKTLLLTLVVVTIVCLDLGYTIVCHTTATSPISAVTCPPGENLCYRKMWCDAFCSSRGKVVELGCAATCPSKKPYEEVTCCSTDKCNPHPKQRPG

Albumin (Bos taurus) = Albumin (Bos taurus) (UniProt P02769); experiment: bovine serum albumin binders on microarray, profiling panel, artefact control for SMM control protein annotation, biochemical, small-molecule microarray, Alexa647 label, 635/667 nm fluorescence (AID 1118); settings: BSA-A647 binding, fluorescence 635 nm, higher = more signal;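 further: score merges 667 nm emission intensity and signal-to-noise per printed compound spot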
Sequence of Albumin (Bos taurus) (P02769 whole entry, looked up): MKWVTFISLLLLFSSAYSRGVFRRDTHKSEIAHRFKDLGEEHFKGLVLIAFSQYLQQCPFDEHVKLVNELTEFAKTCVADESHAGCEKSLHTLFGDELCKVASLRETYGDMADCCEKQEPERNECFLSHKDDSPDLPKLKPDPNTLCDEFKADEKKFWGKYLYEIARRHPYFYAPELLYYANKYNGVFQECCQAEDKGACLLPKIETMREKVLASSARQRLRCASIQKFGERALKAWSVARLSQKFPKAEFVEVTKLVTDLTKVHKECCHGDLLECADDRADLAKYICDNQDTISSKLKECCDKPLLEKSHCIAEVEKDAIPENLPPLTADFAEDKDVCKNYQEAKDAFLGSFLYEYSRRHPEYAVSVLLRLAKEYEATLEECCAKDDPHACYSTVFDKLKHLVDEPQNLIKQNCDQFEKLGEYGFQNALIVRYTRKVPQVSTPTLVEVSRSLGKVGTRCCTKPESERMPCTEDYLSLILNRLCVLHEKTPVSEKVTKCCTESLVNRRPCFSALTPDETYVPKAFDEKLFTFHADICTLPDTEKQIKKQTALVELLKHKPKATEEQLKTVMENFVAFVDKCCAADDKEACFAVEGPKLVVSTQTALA

[11] = small-molecule microarray binders of probe aXIP, primary screen, biochemical, NeuroSMM set, 635/667 nm fluorescence (AID 1119); settings: higher = more signal, called active from +8 up or from −8 down;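 further: probe is the protein aXip251-270 applied at 1 µg/mL to compound-printed slides; binding of probe to printed compounds measured as 667 nm fluorescence plus signal to noise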
[12] = small-molecule binders of probe aNOTCH3, primary screen, biochemical, small-molecule microarray, 635/667 nm fluorescence (AID 1120); settings: higher = more signal;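 further: probe is a biotin-tagged antibody raised against NOTCH3 rather than NOTCH3 protein; score merges spot fluorescence near 667 nm with spot signal to noise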
[13] = small-molecule binders of probe aNOTCH2, primary screen, biochemical, small-molecule microarray, 635/667 nm fluorescence (AID 1121); settings: higher = more signal;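 further: score merges feature fluorescence read at 667 nm with its signal to noise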
[14] = target: Carbonic anhydrase 2 (Homo sapiens) (UniProt P00918); experiment: CAII small-molecule binders, profiling panel, biochemical, small-molecule microarray, Alexa647-labelled CAII (AID 1122); settings: CAII-A647 binding fluorescence, higher = more signal
[15] = COS7 lysate on small-molecule microarray, probe aHis, 635 nm (AID 1123); settings: COS7 cell lysate, fluorescence, higher = more signal;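 further: z-score combines 667nm fluorescence intensity with signal-to-noise per printed compound spot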
[16] = compound binding in COS7 lysate, probe aLAP1, primary screen, cell lysate, small-molecule microarray (AID 1124); settings: probe aLAP1, fluorescence, higher = more signal;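 further: lysate comes from COS7 cells expressing LAP1 and is applied at 0.3 µg/mL; score merges spot fluorescence near 667 nm with signal-to-noise over triplicate slides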
Sam68 (KHDRBS1) = experiment: Sam68 small-molecule binders, primary screen, biochemical, small-molecule microarray, 635 nm fluorescence (AID 1125); settings: small-molecule microarray binding, higher = more signal;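 further: score merges 667 nm channel intensity with signal to noise over triplicate slides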
[17] = system: Chordin-like protein 2 (CHRDL2); experiment: CHRDL2 small-molecule binders, primary screen, biochemical, small-molecule microarray, 635 nm fluorescence (AID 1126); settings: small-molecule microarray binding, fluorescence 635 nm; higher = more signal;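 further: printed compound slides probed with Chrdl2 protein at 4 µg/mL for 1 h at 4 C; score merges 667 nm emission intensity with signal to noise over three replicate slides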
[18] = target: Concanavalin-A (Canavalia ensiformis) (UniProt P02866); experiment: ConA small-molecule binders, primary screen, artefact control for SMM control protein annotation, biochemical, small-molecule microarray, Alexa647 label, 635 nm (AID 1127); settings: ConA-A647 binding fluorescence, higher = more signal;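 further: z combines 667 nm emission intensity with signal-to-noise across three replicate slides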
Sequence of Concanavalin-A (Canavalia ensiformis) (P02866 whole entry, looked up): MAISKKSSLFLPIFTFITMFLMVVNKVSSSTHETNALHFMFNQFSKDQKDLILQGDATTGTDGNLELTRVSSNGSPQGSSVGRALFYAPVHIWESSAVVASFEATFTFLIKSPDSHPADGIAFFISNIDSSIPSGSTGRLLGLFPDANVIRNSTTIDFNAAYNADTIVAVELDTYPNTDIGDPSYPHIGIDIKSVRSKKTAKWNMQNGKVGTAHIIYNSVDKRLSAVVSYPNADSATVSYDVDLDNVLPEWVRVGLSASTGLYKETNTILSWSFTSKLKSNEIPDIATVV

SMILES | composite z-score [1] | z-score [2] | composite z-score [3] | composite z-score [4] | composite z-score [5] | composite z-score [6] | composite z-score [7] | composite z-score [8] | composite z-score [9] | composite z-score [10] | composite z-score (Albumin (Bos taurus)) | composite Z-score [11] | composite z-score [12] | composite z-score [13] | composite z-score [14] | composite z-score [15] | composite z-score [16] | composite z-score (Sam68 (KHDRBS1)) | composite z-score [17] | composite z-score [18]
COC(=O)c1c2oc(c1C(=O)OC)C(=O)N(Cc1ccccc1)Cc1cn(nn1)C[C@H](Cc1ccccc1)NC(=O)N[C@H](CO)CC2 | 0.196 | -0.533 | 0.269 | -0.201 | -0.464 | -0.0194 | -0.367 | -0.359 | 0.678 | -0.129 | 0.784 | 0.535 (inactive) | -0.0918 | -0.14 | 0.778 | 0.87 | 0.487 | 0.636 | 0.369 | 0.861
[N-]=[N+]=NCc1ccccc1[C@@H]1OC(c2ccc(OCCCO)cc2)=N[C@]1(CCS(=O)(=O)c1ccccc1)C(=O)NCC(O)CO (stereo not given in full) | 0.711 | -1.2 | -0.275 | 2.14 | 0.701 | 0.0799 | 0.0062 | 0.975 | 4.4 | 2.17 | 0.979 | 0.131 (inactive) | 0.13 | 0.208 | 0.526 | 3.18 | 1.01 | 1.29 | -0.563 | 1.18
COC(=O)[C@@]1(Cc2ccc(OC)cc2)[C@H]2c3cc(C(=O)N4CCCC4)n(Cc4cccc5ccccc45)c3C[C@H]2CN1C(=O)c1ccccc1 | 0.764 | -0.356 | -0.58 | 1.38 | 0.498 | 0.0913 | 0.521 | 1.95 | 1.3 | 0.716 | 1.02 | -0.115 (inactive) | 0.137 | 0.377 | 0.757 | 2.55 | 0.592 | 0.462 | -0.133 | 0.686
CN(C)C(=O)[C@@]1(Cc2ccccc2CN=[N+]=[N-])N=C(c2ccc(OCCCO)cc2)O[C@H]1c1ccccc1CN=[N+]=[N-] | 1.27 | -2.63 | -0.462 | 1.69 | 1 | 0.0655 | 0.551 | 0.771 | 1.56 | 1.11 | 0.936 | 0.608 (inactive) | 0.602 | 0.202 | 0.703 | 2.79 | 0.15 | 0.873 | -0.103 | 1.07
CCCCCCCCCCC(O)C1C=CC2C(=O)N(C)C(=O)C2N1Nc1ccc([N+](=O)[O-])cc1[N+](=O)[O-] (stereo not given) | 1.38 | -1.06 | -0.323 | 1.62 | 1.05 | 0.0308 | 0.151 | 0.441 | 1.83 | 1.18 | 0.884 | 0.423 (inactive) | 0.0668 | 0.0807 | 0.589 | 2.32 | 0.141 | 1.11 | -0.0731 | 1.14
O=c1n(-c2ccccc2)c(=O)n2n1CC(COc1ccccc1)=C([C@H](O)CCc1ccccc1)[C@@H]2CO | 0.676 | -2.17 | 0.892 | -0.833 | -0.556 | -0.0269 | -0.338 | -0.588 | 0.0355 | 0.5 | -0.341 | 0.11 (inactive) | -0.187 | -0.0895 | -0.241 | 0.277 | -0.408 | -0.0362 | 0.315 | -0.352
COc1cc2c(cc1OC)CN(C(=O)[C@@H]1[C@H]3C(=O)O[C@H](c4ccccc4)[C@H](c4ccccc4)N3[C@H](c3ccc(OCCO)cc3)[C@@]13C(=O)Nc1ccc(C#CC4(O)CCCCCC4)cc13)CC2 | 1.34 | -1.34 | 0.866 | 1.52 | -0.225 | 0.0596 | 0.0985 | -0.111 | 1.37 | 1.69 | 0.872 | 0.266 (inactive) | 0.398 | -0.166 | 0.543 | 2.03 | 0.514 | 1.32 | 0.978 | 1.13
COC(=O)Cn1c(C(=O)N(C)C)cc2c1C[C@H]1CN(C(=O)c3ccccc3)[C@@](Cc3ccc(F)cc3)(C(=O)OC)[C@@H]21 | 0.389 | 0.387 | 0.484 | 0.642 | 0.496 | 0.328 | 0.235 | 0.715 | 0.768 | 0.368 | 0.944 | -0.155 (inactive) | 0.541 | 0.267 | 0.884 | 0.56 | 0.108 | -0.167 | 0.0171 | 0.136
COCCOC(=O)N1C(=O)[C@@]2(c3cc(C#CC4=CCCCC4)ccc31)[C@H](C(=O)N1CCCCCCC1)[C@H]1C(=O)O[C@H](c3ccccc3)[C@H](c3ccccc3)N1[C@@H]2c1ccc(O)cc1 | 1.26 | -1.35 | 0.134 | 0.765 | 0.522 | -0.001 | 0.156 | -0.0901 | 0.775 | 0.743 | 0.25 | 0.0769 (inactive) | 0.183 | 0.103 | 0.334 | 2.17 | 0.147 | 1.25 | 0.277 | 0.622
COCC1=C2[C@@H](CCc3ccccc3)OB(O)C[C@@H]2[C@@H]2C(=O)C=CC(=O)[C@@H]2C1 | 1.01 | -2.08 | 0.363 | 1.03 | 0.344 | -0.101 | 0.0684 | 0.26 | 0.236 | 1.43 | 0.739 | -0.228 (inactive) | 0.334 | -0.12 | 0.295 | 0.883 | 0.481 | 1.31 | 0.0197 | 1.02
[N-]=[N+]=NCc1ccccc1C[C@@]1(C(=O)N2CCCCC2)N=C(c2ccc(OCCCO)cc2)O[C@@H]1c1ccccc1 | 0.785 | -3.35 | -1.01 | 1.28 | 0.958 | 0.0141 | -0.325 | 0.46 | 2.15 | 1 | 0.901 | 0.269 (inactive) | -0.102 | -0.299 | 0.606 | 1.28 | -0.0762 | 1.07 | -1.27 | 0.64
